Data reported in PubChem BioAssay (EPA / NIEHS).
The source made the active and inactive calls. Rule for the calls: active = hit-call score of the fitted dose curve at least 0.9, where 1 is the maximum; inactive = score below 0.9.

Key:
[1] = read-out: TIMP metallopeptidase inhibitor 2 (TIMP2), TIMP2 (gene 7077); assay: BSK_KF3CT_TIMP2: BioMAP Diversity Plus: KF3CT Assay for TIMP metallopeptidase inhibitor 2 (TIMP2) Biomarker Activity (AID 2283071); details: primary human keratinocytes with fibroblasts; actives raise or lower the signal
In short: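 Co-culture of human primary keratinocytes and foreskin fibroblasts, measured 24 h after chemical dosing. TIMP-2 quantified by ELISA and fitted in both directions relative to DMSO. Cytotoxicity checked in parallel cultures by SRB total-protein staining.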

[2] = read-out: Transforming growth factor beta 1 (TGFb1), TGFB1 (gene 7040); assay: BSK_KF3CT_TGFb1: BioMAP Diversity Plus: KF3CT Assay for Transforming growth factor beta 1 (TGFb1) Biomarker Activity (AID 2283072); details: primary human keratinocytes with fibroblasts; actives raise or lower the signal
In short: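 Human keratinocyte/foreskin fibroblast co-culture; TGF-b1 measured by ELISA 24 h after dosing, fitted bidirectionally versus DMSO. Cytotoxicity checked in parallel cultures by total protein (SRB staining, 560 nm).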

[3] = read-out: C-C motif chemokine 2 (Homo sapiens) (UniProt P13500); assay: BSK_KF3CT_MCP1: BioMAP Diversity Plus: KF3CT Assay for Monocyte Chemoattractant Protein 1 (MCP1/CCL2) Biomarker Activity (AID 2283073); details: primary human keratinocytes with fibroblasts; actives raise or lower the signal
In short: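 Human keratinocyte–foreskin fibroblast co-culture; MCP-1 measured by ELISA 24 h after dosing. Bidirectional fit vs DMSO; cytotoxicity tracked by SRB total protein in parallel cultures.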

[4] = read-out: Matrix Metallopeptidase 9 (MMP9), MMP9 (gene 4318); assay: BSK_KF3CT_MMP9: BioMAP Diversity Plus: KF3CT Assay for Matrix Metallopeptidase 9 (MMP9) Biomarker Activity (AID 2283074); details: primary human keratinocytes with fibroblasts; actives raise or lower the signal;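 for AC50: MMP9 protein level quantified by ELISA in the co-culture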
In short: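 Human keratinocyte/foreskin fibroblast co-culture; compound added; 24 h; MMP-9 by ELISA; bidirectional fit vs DMSO baseline.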

[5] = read-out: urokinase plasminogen activator (uPA), PLAU (gene 5328); assay: BSK_KF3CT_uPA: BioMAP Diversity Plus: KF3CT Assay for urokinase plasminogen activator (uPA) Biomarker Activity (AID 2283075); details: primary human keratinocytes with fibroblasts; actives raise or lower the signal
In short: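 ELISA readout of uPA, analyzed for signal gain or loss relative to DMSO, from a human primary keratinocyte–foreskin fibroblast co-culture measured 24 h after chemical treatment.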

[6] = read-out: E-selectin (Homo sapiens) (UniProt P16581); assay: BSK_LPS_Eselectin: BioMAP Diversity Plus: LPS Assay for Eselectin Biomarker Activity (AID 2283077); details: primary human HUVEC with PBMC; actives raise or lower the signal
In short: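 Human umbilical vein endothelial cells co-cultured with PBMC under LPS stimulation; cell-surface E-selectin measured by ELISA 24 h after dosing. Change in either direction versus DMSO, with SRB total-protein staining in parallel cultures for cytotoxicity.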

[7] = read-out: Interleukin-8 (IL8), CXCL8 (gene 3576); assay: BSK_LPS_IL8: BioMAP Diversity Plus: LPS Assay for Interleukin-8 (IL8) Biomarker Activity (AID 2283078); details: primary human HUVEC with PBMC; actives raise or lower the signal
In short: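 Human umbilical vein endothelial cells co-cultured with PBMC, LPS-stimulated, exposed to compound for 24 h. IL-8 quantified by ELISA; fitted in both directions against DMSO, with SRB total-protein staining of parallel cultures for cytotoxicity.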

[8] = BSK_LPS_SRB: Viability Assessment in the BioMAP Diversity Plus: LPS Assay (AID 2283079); details: primary human HUVEC with PBMC;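 note: total protein by sulforhodamine B absorbance as a cytotoxicity measure; measured one day after compound addition; fitted in both directions against DMSO so loss or gain of signal counts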
In short: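 Co-culture of human umbilical vein endothelial cells and PBMC, read 24 h after dosing. Total protein by 0.1% SRB staining after 10% TCA fixation, absorbance at 560 nm; bidirectional fit against DMSO.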

[9] = read-out: Interleukin-1 alpha (IL1a), IL1A (gene 3552); assay: BSK_LPS_IL1a: BioMAP Diversity Plus: LPS Assay for Interleukin-1 alpha (IL1a) Biomarker Activity (AID 2283080); details: primary human HUVEC with PBMC; actives raise or lower the signal
In short: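 Human umbilical vein endothelial cells co-cultured with PBMC and stimulated with LPS; IL-1a measured by ELISA 24 h after dosing. Bidirectional fitting against DMSO; cytotoxicity checked by SRB staining in parallel cultures.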

[10] = read-out: Monocyte Chemoattractant Protein-1 (MCP1), CCL2 (gene 6347); assay: BSK_LPS_MCP1: BioMAP Diversity Plus: LPS Assay for Monocyte Chemoattractant Protein-1 (MCP1) Biomarker Activity (AID 2283081); details: primary human HUVEC with PBMC; actives raise or lower the signal;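 for AC50: secreted MCP-1 protein quantified by ELISA in culture supernatant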
In short: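 Human umbilical vein endothelial cells co-cultured with PBMC, LPS-stimulated; secreted MCP-1 measured by ELISA 24 h after compound addition. Bidirectional curve fitting against DMSO baseline; SRB total-protein staining in parallel cultures for cytotoxicity.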

[11] = BSK_LPS_PGE2: BioMAP Diversity Plus: LPS Assay for Prostaglandin E2 (PGE2) Biomarker Activity (AID 2283082); details: primary human HUVEC with PBMC; actives raise or lower the signal;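 for AC50: secreted prostaglandin E2 measured by ELISA in LPS-stimulated co-culture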
In short: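 HUVEC plus human PBMC co-culture stimulated with LPS; secreted PGE2 quantified by ELISA 24 h after chemical dosing. Activity fitted bidirectionally against DMSO baseline; parallel SRB staining (0.1% SRB after 10% TCA fixation, 560 nm) flags overt cytotoxicity.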

[12] = read-out: Macrophage colony-stimulating factor (MCSF), CSF1 (gene 1435); assay: BSK_LPS_MCSF: BioMAP Diversity Plus: LPS Assay for Macrophage colony-stimulating factor (MCSF) Biomarker Activity (AID 2283083); details: primary human HUVEC with PBMC; actives raise or lower the signal
In short: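 HUVEC–PBMC co-culture, M-CSF measured by ELISA 24 h after chemical dosing. Fitted in both directions relative to DMSO as negative control; overt cytotoxicity assessed by SRB total-protein staining in parallel cultures.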

[13] = read-out: Tissue Factor, F3 (gene 2152); assay: BSK_LPS_TissueFactor: BioMAP Diversity Plus: LPS Assay for Tissue Factor Biomarker Activity (AID 2283084); details: primary human HUVEC with PBMC; actives raise or lower the signal
In short: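 Human umbilical vein endothelial cells co-cultured with PBMC were dosed with compound. Cell-surface CD142 was measured by ELISA 24 h later. Activity was fitted bidirectionally against DMSO, with SRB total-protein staining in parallel cultures for cytotoxicity.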

[14] = read-out: Tumor necrosis factor (Homo sapiens) (UniProt P01375); assay: BSK_LPS_TNFa: BioMAP Diversity Plus: LPS Assay for Tumour Necrosis Factor alpha (TNFa) Biomarker Activity (AID 2283085); details: primary human HUVEC with PBMC; actives raise or lower the signal
In short: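 Human umbilical vein endothelial cells co-cultured with PBMC and stimulated with LPS. TNFa was measured by ELISA 24 h after chemical dosing, fitted bidirectionally relative to DMSO.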

[15] = read-out: Vascular cell adhesion molecule 1 (VCAM1), VCAM1 (gene 7412); assay: BSK_LPS_VCAM1: BioMAP Diversity Plus: LPS Assay for Vascular cell adhesion molecule 1 (VCAM1) Biomarker Activity (AID 2283086); details: primary human HUVEC with PBMC; actives raise or lower the signal
In short: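 Human umbilical vein endothelial cells co-cultured with PBMC and stimulated with LPS; VCAM-1 measured by ELISA 24 h after dosing. Bidirectional curve fitting against DMSO baseline; cytotoxicity tracked in parallel by SRB total-protein staining.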

CD38, CD38 (gene 952) = assay: BSK_SAg_CD38: BioMAP Diversity Plus: SAg Assay for CD38 Biomarker Activity (AID 2283087); details: primary human HUVEC with PBMC; actives raise or lower the signal
In short: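 Human HUVEC plus PBMC co-culture stimulated with superantigen; CD38 measured by ELISA 24 h after chemical dosing. Fluorescence read-out, bidirectional fit against DMSO; cytotoxicity tracked in parallel by SRB and Alamar Blue.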

CD40, CD40 (gene 958) [16] = assay: BSK_SAg_CD40: BioMAP Diversity Plus: SAg Assay for CD40 Biomarker Activity (AID 2283088); details: primary human HUVEC with PBMC; actives raise or lower the signal
In short: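 HUVEC plus PBMC co-culture, superantigen-activated, with CD40 read by ELISA 24 h after dosing. Curves fitted in both directions against DMSO. Overt cytotoxicity checked by parallel SRB total-protein staining.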

CD69, CD69 (gene 969) = assay: BSK_SAg_CD69: BioMAP Diversity Plus: SAg Assay for CD69 Biomarker Activity (AID 2283089); details: primary human HUVEC with PBMC; actives raise or lower the signal;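 for AC50: cell surface CD69 protein quantified by ELISA with fluorescence detection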
In short: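 ELISA, fluorescence read-out: CD69 on human umbilical vein endothelial cell + PBMC co-culture, 24 h post-dosing. Gain or loss of signal fitted bidirectionally against DMSO baseline.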

[17] = read-out: Monocyte Chemoattractant Protein-1 (MCP1), CCL2 (gene 6347); assay: BSK_SAg_MCP1: BioMAP Diversity Plus: SAg Assay for Monocyte Chemoattractant Protein-1 (MCP1) Biomarker Activity (AID 2283090); details: primary human HUVEC with PBMC; actives raise or lower the signal
In short: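 MCP-1 levels in the endothelial–PBMC SAg co-culture were quantified by ELISA at 24 h post-dosing; both increases and decreases versus DMSO scored. Cytotoxicity monitored by SRB total protein in parallel cultures.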

CD40, CD40 (gene 958) [18] = assay: BSK_LPS_CD40: BioMAP Diversity Plus: LPS Assay for CD40 Biomarker Activity (AID 2283076); details: primary human HUVEC with PBMC; actives raise or lower the signal
In short: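 HUVEC plus PBMC co-culture stimulated with LPS; CD40 quantified by ELISA 24 h after compound dosing. Fitting was bidirectional relative to DMSO. SRB staining of parallel cultures flagged overt cytotoxicity.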

Measured: AC50

Sequence of E-selectin (Homo sapiens) (P16581 whole entry, looked up): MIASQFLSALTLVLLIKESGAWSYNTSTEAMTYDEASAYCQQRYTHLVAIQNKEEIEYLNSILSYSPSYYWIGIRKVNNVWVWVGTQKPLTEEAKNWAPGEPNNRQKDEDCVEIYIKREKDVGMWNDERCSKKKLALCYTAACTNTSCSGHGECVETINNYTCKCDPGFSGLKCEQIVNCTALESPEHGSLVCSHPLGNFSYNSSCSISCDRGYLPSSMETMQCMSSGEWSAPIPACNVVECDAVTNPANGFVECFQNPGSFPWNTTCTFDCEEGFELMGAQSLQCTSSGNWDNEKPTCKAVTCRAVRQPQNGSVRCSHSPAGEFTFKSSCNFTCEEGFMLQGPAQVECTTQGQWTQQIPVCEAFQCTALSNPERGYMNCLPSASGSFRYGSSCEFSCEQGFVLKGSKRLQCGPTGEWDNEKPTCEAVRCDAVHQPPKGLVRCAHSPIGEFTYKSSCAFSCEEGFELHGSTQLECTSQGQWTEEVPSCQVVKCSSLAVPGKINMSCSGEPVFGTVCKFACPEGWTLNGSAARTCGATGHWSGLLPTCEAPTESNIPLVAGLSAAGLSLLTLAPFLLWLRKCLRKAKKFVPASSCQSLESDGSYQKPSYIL
Sequence of Tumor necrosis factor (Homo sapiens) (P01375 whole entry, looked up): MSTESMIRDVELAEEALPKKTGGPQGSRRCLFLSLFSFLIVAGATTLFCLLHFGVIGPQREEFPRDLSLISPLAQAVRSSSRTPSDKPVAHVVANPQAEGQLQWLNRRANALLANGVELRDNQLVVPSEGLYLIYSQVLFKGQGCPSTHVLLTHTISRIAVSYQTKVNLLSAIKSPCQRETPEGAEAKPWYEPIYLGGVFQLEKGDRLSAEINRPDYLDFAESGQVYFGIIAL

CCCCCCCCCCCCS
active: [1] 20 µM | [2] 29.3 µM | [4] 14.2 µM | [5] 20 µM | [6] 20 µM | [8] 20 µM | [10] 33.3 µM | [11] 3.97 µM | [12] 31.4 µM | [15] 20 µM | CD38, CD38 (gene 952) 28.6 µM | CD40, CD40 (gene 958) [16] 20 µM | CD69, CD69 (gene 969) 20 µM
inactive: [3] | [7] | [9] | [13] | [14] | [17]

CCCCCCCC1CCCC1=O (stereo unspecified)
active: [1] 31.3 µM | [2] 36.3 µM | [3] 31.5 µM | [4] 28.7 µM | [5] 35.6 µM
not listed: CD40, CD40 (gene 958) [18]
inactive: all other assays above

C=C1CC/C=C(\C)CC[C@@H]2[C@@H]1CC2(C)C
active: [1] 10.8 µM | [2] 20 µM | [3] 4.87 µM | [4] 20 µM | [5] 34.5 µM | [6] 21.2 µM | [8] 36.3 µM | [9] 31.8 µM | [11] 3.97 µM | [12] 31.6 µM | [13] 5.05 µM | [15] 29.4 µM | CD38, CD38 (gene 952) 30.7 µM | CD40, CD40 (gene 958) [16] 31.7 µM | CD69, CD69 (gene 969) 32.8 µM | [17] 34.4 µM
inactive: [7] | [10] | [14]

CCCCOCCOCCO
inactive: all assays above

C=C(C)C(N)=O
not listed: CD40, CD40 (gene 958) [18]
inactive: all other assays above
